Experiments:
Assay in all cases: SPOT peptide array binding signal intensity (averaged, normalized) (arbitrary units (background-subtracted, floor 0; scale differs between SH3 domains)); higher = stronger binding of the SH3 domain to the peptide
AgAbp1 = target: AgAbp1
Procedure, shortened: (§1)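 Four yeast species supplied the SH3 domains, which were expressed as GST fusions in E. coli BL21(DE3) and purified on glutathione Sepharose. Incubation with cellulose membranes carrying synthetic 15-mer peptides, cysteines exchanged for serines, ran overnight at 4°C at 10 μg/ml in TBS-based blocking buffer. Binding signal is reported as normalized, background-subtracted spot intensity averaged over replicates, in arbitrary units not shared between domains.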

AgBbc1 = target: AgBbc1
Procedure, shortened: as §1

AgBem1-D1 = target: AgBem1-D1
Procedure, shortened: as §1

AgBzz1-D1 = target: AgBzz1-D1
Procedure, shortened: as §1

AgBzz1-D2 = target: AgBzz1-D2
Procedure, shortened: as §1

AgCyk3 = target: AgCyk3
Procedure, shortened: as §1

AgFus1 = target: AgFus1
Procedure, shortened: as §1

AgHof1 = target: AgHof1
Procedure, shortened: as §1

AgHse1 = target: AgHse1
Procedure, shortened: as §1

AgLsb1 = target: AgLsb1
Procedure, shortened: as §1

AgLsb4 = target: AgLsb4
Procedure, shortened: as §1

AgMyo5 = target: AgMyo5
Procedure, shortened: as §1

AgNbp2 = target: AgNbp2
Procedure, shortened: as §1

AgRvs167 = target: AgRvs167
Procedure, shortened: as §1

AgSho1 = target: AgSho1
Procedure, shortened: as §1

AgSla1-D1-D2 = target: AgSla1-D1-D2
Procedure, shortened: as §1

AgSla1-D3 = target: AgSla1-D3
Procedure, shortened: as §1

CaAbp1-D1 = target: CaAbp1-D1
Procedure, shortened: as §1

CaAbp1-D2 = target: CaAbp1-D2
Procedure, shortened: as §1

CaBbc1 = target: CaBbc1
Procedure, shortened: as §1

CaBem1-D1 = target: CaBem1-D1
Procedure, shortened: as §1

CaBzz1-D1 = target: CaBzz1-D1
Procedure, shortened: as §1

CaBzz1-D2 = target: CaBzz1-D2
Procedure, shortened: as §1

CaCyk3 = target: CaCyk3
Procedure, shortened: as §1

CaFus1 = target: CaFus1
Procedure, shortened: as §1

CaHof1 = target: CaHof1
Procedure, shortened: as §1

CaHse1 = target: CaHse1
Procedure, shortened: as §1

CaLsb1 = target: CaLsb1
Procedure, shortened: as §1

CaLsb4 = target: CaLsb4
Procedure, shortened: as §1

CaMyo5 = target: CaMyo5
Procedure, shortened: as §1

CaNbp2 = target: CaNbp2
Procedure, shortened: as §1

CaRvs167 = target: CaRvs167
Procedure, shortened: as §1

CaRvs167-3 = target: CaRvs167-3
Procedure, shortened: as §1

CaSho1 = target: CaSho1
Procedure, shortened: as §1

CaSla1-D1-D2 = target: CaSla1-D1-D2
Procedure, shortened: as §1

CaSla1-D3 = target: CaSla1-D3
Procedure, shortened: as §1

ScAbp1 = target: ScAbp1
Procedure, shortened: as §1

ScBbc1 = target: ScBbc1
Procedure, shortened: as §1

ScBem1-D1 = target: ScBem1-D1
Procedure, shortened: as §1

ScBzz1-D1 = target: ScBzz1-D1
Procedure, shortened: as §1

ScBzz1-D2 = target: ScBzz1-D2
Procedure, shortened: as §1

ScCyk3 = target: ScCyk3
Procedure, shortened: as §1

ScFus1 = target: ScFus1
Procedure, shortened: as §1

ScHof1 = target: ScHof1
Procedure, shortened: as §1

ScHse1 = target: ScHse1
Procedure, shortened: as §1

ScLsb1 = target: ScLsb1
Procedure, shortened: as §1

ScLsb2 = target: ScLsb2
Procedure, shortened: as §1

ScLsb3 = target: ScLsb3
Procedure, shortened: as §1

ScLsb4 = target: ScLsb4
Procedure, shortened: as §1

ScMyo3 = target: ScMyo3
Procedure, shortened: as §1

ScMyo5 = target: ScMyo5
Procedure, shortened: as §1

ScNbp2 = target: ScNbp2
Procedure, shortened: as §1

ScPex13 = target: ScPex13
Procedure, shortened: as §1

ScRvs167 = target: ScRvs167
Procedure, shortened: as §1

ScSho1 = target: ScSho1
Procedure, shortened: as §1

ScSla1-D1-D2 = target: ScSla1-D1-D2
Procedure, shortened: as §1

ScSla1-D3 = target: ScSla1-D3
Procedure, shortened: as §1

SpAbp1-D1 = target: SpAbp1-D1
Procedure, shortened: as §1

SpBbc1 = target: SpBbc1
Procedure, shortened: as §1

SpBzz1-D1 = target: SpBzz1-D1
Procedure, shortened: as §1

SpBzz1-D2 = target: SpBzz1-D2
Procedure, shortened: as §1

SpCyk3 = target: SpCyk3
Procedure, shortened: as §1

SpHof1 = target: SpHof1
Procedure, shortened: as §1

SpHof1-2 = target: SpHof1-2
Procedure, shortened: as §1

SpHof1-3 = target: SpHof1-3
Procedure, shortened: as §1

SpHse1 = target: SpHse1
Procedure, shortened: as §1

SpLsb1 = target: SpLsb1
Procedure, shortened: as §1

SpLsb4 = target: SpLsb4
Procedure, shortened: as §1

SpMyo1 = target: SpMyo1
Procedure, shortened: as §1

SpNbp2 = target: SpNbp2
Procedure, shortened: as §1

SpPex13 = target: SpPex13
Procedure, shortened: as §1

SpRvs167 = target: SpRvs167
Procedure, shortened: as §1

SpSla1-D1-D2 = target: SpSla1-D1-D2
Procedure, shortened: as §1

SpSla1-D3 = target: SpSla1-D3
Procedure, shortened: as §1

B1: unnamed (peptide)
chain: RKNRAPPQRPRFNRE
AgAbp1
  SPOT peptide array binding signal intensity: 777
AgBbc1
  SPOT peptide array binding signal intensity: 536
AgBem1-D1
  SPOT peptide array binding signal intensity: 379
AgBzz1-D1
  SPOT peptide array binding signal intensity: 248
AgBzz1-D2
  SPOT peptide array binding signal intensity: 220
AgCyk3
  SPOT peptide array binding signal intensity: 7
AgFus1
  SPOT peptide array binding signal intensity: 404
AgHof1
  SPOT peptide array binding signal intensity: 117
AgHse1
  SPOT peptide array binding signal intensity: 469
AgLsb1
  SPOT peptide array binding signal intensity: 267
AgLsb4
  SPOT peptide array binding signal intensity: 71
AgMyo5
  SPOT peptide array binding signal intensity: 2.5
AgNbp2
  SPOT peptide array binding signal intensity: 1890
AgRvs167
  SPOT peptide array binding signal intensity: 8.33
AgSho1
  SPOT peptide array binding signal intensity: 47.5
AgSla1-D1-D2
  SPOT peptide array binding signal intensity: 320
AgSla1-D3
  SPOT peptide array binding signal intensity: 39.2
CaAbp1-D1
  SPOT peptide array binding signal intensity: 976
CaAbp1-D2
  SPOT peptide array binding signal intensity: 788
CaBbc1
  SPOT peptide array binding signal intensity: 945
CaBem1-D1
  SPOT peptide array binding signal intensity: 39
CaBzz1-D1
  SPOT peptide array binding signal intensity: 2100
CaBzz1-D2
  SPOT peptide array binding signal intensity: 1120
CaCyk3
  SPOT peptide array binding signal intensity: 642
CaFus1
  SPOT peptide array binding signal intensity: 706
CaHof1
  SPOT peptide array binding signal intensity: 0.5
CaHse1
  SPOT peptide array binding signal intensity: 89.8
CaLsb1
  SPOT peptide array binding signal intensity: 7
CaLsb4
  SPOT peptide array binding signal intensity: 646
CaMyo5
  SPOT peptide array binding signal intensity: 9.25
CaNbp2
  SPOT peptide array binding signal intensity: 1020
CaRvs167
  SPOT peptide array binding signal intensity: 26.5
CaRvs167-3
  SPOT peptide array binding signal intensity: 28.5
CaSho1
  SPOT peptide array binding signal intensity: 117
CaSla1-D1-D2
  SPOT peptide array binding signal intensity: 752
CaSla1-D3
  SPOT peptide array binding signal intensity: 15
ScAbp1
  SPOT peptide array binding signal intensity: 369
ScBbc1
  SPOT peptide array binding signal intensity: 290
ScBem1-D1
  SPOT peptide array binding signal intensity: 112
ScBzz1-D1
  SPOT peptide array binding signal intensity: 46
ScBzz1-D2
  SPOT peptide array binding signal intensity: 26
ScCyk3
  SPOT peptide array binding signal intensity: 88
ScFus1
  SPOT peptide array binding signal intensity: 209
ScHof1
  SPOT peptide array binding signal intensity: 2.5
ScHse1
  SPOT peptide array binding signal intensity: 761
ScLsb1
  SPOT peptide array binding signal intensity: 162
ScLsb2
  SPOT peptide array binding signal intensity: 196
ScLsb3
  SPOT peptide array binding signal intensity: 622
ScLsb4
  SPOT peptide array binding signal intensity: 34.5
ScMyo3
  SPOT peptide array binding signal intensity: 8.5
ScMyo5
  SPOT peptide array binding signal intensity: 10
ScNbp2
  SPOT peptide array binding signal intensity: 4060
ScPex13
  SPOT peptide array binding signal intensity: 128
ScRvs167
  SPOT peptide array binding signal intensity: 192
ScSho1
  SPOT peptide array binding signal intensity: 979
ScSla1-D1-D2
  SPOT peptide array binding signal intensity: 1390
ScSla1-D3
  SPOT peptide array binding signal intensity: 30.2
SpAbp1-D1
  SPOT peptide array binding signal intensity: 634
SpBbc1
  SPOT peptide array binding signal intensity: 25.5
SpBzz1-D1
  SPOT peptide array binding signal intensity: 707

B2: unnamed (peptide)
chain: GERSRPLVISILSSA
AgAbp1
  SPOT peptide array binding signal intensity: ≤ 0
AgBbc1
  SPOT peptide array binding signal intensity: 14.8
AgBem1-D1
  SPOT peptide array binding signal intensity: 73
AgBzz1-D1
  SPOT peptide array binding signal intensity: 90
AgBzz1-D2
  SPOT peptide array binding signal intensity: 106
AgCyk3
  SPOT peptide array binding signal intensity: 14
AgFus1
  SPOT peptide array binding signal intensity: 1940
AgHof1
  SPOT peptide array binding signal intensity: 14.8
AgHse1
  SPOT peptide array binding signal intensity: 106
AgLsb1
  SPOT peptide array binding signal intensity: ≤ 0
AgLsb4
  SPOT peptide array binding signal intensity: 262
AgMyo5
  SPOT peptide array binding signal intensity: ≤ 0
AgNbp2
  SPOT peptide array binding signal intensity: 25
AgRvs167
  SPOT peptide array binding signal intensity: 3.67
AgSho1
  SPOT peptide array binding signal intensity: 120
AgSla1-D1-D2
  SPOT peptide array binding signal intensity: 11
AgSla1-D3
  SPOT peptide array binding signal intensity: 5
CaAbp1-D1
  SPOT peptide array binding signal intensity: 43
CaAbp1-D2
  SPOT peptide array binding signal intensity: 2
CaBbc1
  SPOT peptide array binding signal intensity: 55.2
CaBem1-D1
  SPOT peptide array binding signal intensity: 28.5
CaBzz1-D1
  SPOT peptide array binding signal intensity: 268
CaBzz1-D2
  SPOT peptide array binding signal intensity: 175
CaCyk3
  SPOT peptide array binding signal intensity: 37
CaFus1
  SPOT peptide array binding signal intensity: 3880
CaHof1
  SPOT peptide array binding signal intensity: ≤ 0
CaHse1
  SPOT peptide array binding signal intensity: 10.5
CaLsb1
  SPOT peptide array binding signal intensity: 0.5
CaLsb4
  SPOT peptide array binding signal intensity: ≤ 0
CaMyo5
  SPOT peptide array binding signal intensity: 24
CaNbp2
  SPOT peptide array binding signal intensity: 171
CaRvs167
  SPOT peptide array binding signal intensity: 45.8
CaRvs167-3
  SPOT peptide array binding signal intensity: 538
CaSho1
  SPOT peptide array binding signal intensity: 497
CaSla1-D1-D2
  SPOT peptide array binding signal intensity: 11
CaSla1-D3
  SPOT peptide array binding signal intensity: 170
ScAbp1
  SPOT peptide array binding signal intensity: 3
ScBbc1
  SPOT peptide array binding signal intensity: 4
ScBem1-D1
  SPOT peptide array binding signal intensity: 9
ScBzz1-D1
  SPOT peptide array binding signal intensity: 97
ScBzz1-D2
  SPOT peptide array binding signal intensity: 619
ScCyk3
  SPOT peptide array binding signal intensity: 121
ScFus1
  SPOT peptide array binding signal intensity: 3300
ScHof1
  SPOT peptide array binding signal intensity: ≤ 0
ScHse1
  SPOT peptide array binding signal intensity: 500
ScLsb1
  SPOT peptide array binding signal intensity: ≤ 0
ScLsb2
  SPOT peptide array binding signal intensity: ≤ 0
ScLsb3
  SPOT peptide array binding signal intensity: 6.5
ScLsb4
  SPOT peptide array binding signal intensity: 7
ScMyo3
  SPOT peptide array binding signal intensity: ≤ 0
ScMyo5
  SPOT peptide array binding signal intensity: 1
ScNbp2
  SPOT peptide array binding signal intensity: 71.5
ScPex13
  SPOT peptide array binding signal intensity: 19.8
ScRvs167
  SPOT peptide array binding signal intensity: 6
ScSho1
  SPOT peptide array binding signal intensity: 910
ScSla1-D1-D2
  SPOT peptide array binding signal intensity: 8
ScSla1-D3
  SPOT peptide array binding signal intensity: 22
SpAbp1-D1
  SPOT peptide array binding signal intensity: ≤ 0
SpBbc1
  SPOT peptide array binding signal intensity: 18
SpBzz1-D1
  SPOT peptide array binding signal intensity: 314
SpBzz1-D2
  SPOT peptide array binding signal intensity: 0.75
SpCyk3
  SPOT peptide array binding signal intensity: 26.5
SpHof1
  SPOT peptide array binding signal intensity: 146
SpHof1-2
  SPOT peptide array binding signal intensity: 12.2
SpHof1-3
  SPOT peptide array binding signal intensity: 113
SpHse1
  SPOT peptide array binding signal intensity: 482
SpLsb1
  SPOT peptide array binding signal intensity: ≤ 0
SpLsb4
  SPOT peptide array binding signal intensity: 9
SpMyo1
  SPOT peptide array binding signal intensity: 6
SpNbp2
  SPOT peptide array binding signal intensity: 146
SpPex13
  SPOT peptide array binding signal intensity: 28
SpRvs167
  SPOT peptide array binding signal intensity: 0.333
SpSla1-D1-D2
  SPOT peptide array binding signal intensity: ≤ 0
SpSla1-D3
  SPOT peptide array binding signal intensity: 11

From the supplement of paper PMC4466140
